Reference: PubChem BioAssay AID686978 (National Center for Advancing Translational Sciences (NCATS), 2013)
About 64,000 (15%) of roughly 420,000 compounds were called active. Roughly 27% stayed inconclusive and do not appear here. Calls come from the whole dose curve; as a rule, active = well fitted inhibition curve with a large enough effect; inconclusive = small, poorly fitted or top-dose-only effect; inactive = flat fitted curve, though single readings scatter. Only a sample is shown. A call without a number means that no potency is given here.

experiment: qHTS for Inhibitors of human tyrosyl-DNA phosphodiesterase 1 (TDP1): qHTS in cells in absence of CPT; settings: DT40 Tdp1-/- hTDP1 cells, no CPT, ATP luminescence, 48 h; activity change, negative = growth inhibition: at 46.2 µM (top of the series); note: nearly all actives have a fitted effect of over 55% in size
Method in brief: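 Camptothecin absent (DMSO only). Human TDP1-complemented DT40 knockout cells, 400 cells/well, 37 °C for minimum 48 hr; ATP measured via CellTiter-Glo, 30 min dark incubation, luminescence.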
Potency is the fitted concentration of half-maximal effect.

Structure (SMILES)	Potency
CC(NC(=O)CCCC1CCCCC1)c1ccc(S(N)(=O)=O)cc1 (stereo not drawn)	inactive
O=C(COC(=O)CCCSc1nc2ccccc2[nH]1)Nc1ccc(Oc2ccccc2)cc1	inactive
CC(C)OCCCNC(=O)CNC(=O)c1cccs1	inactive
CCc1ccc(-n2c(SCc3cc(=O)n4cc(Br)ccc4n3)nc3[nH]ncc3c2=O)cc1	20.6 µM (active)
Cc1ccc(CCCOC(=O)C[N+]2(C)CCCCC2)cc1	inactive
Cc1nc2cccnc2nc1C	inactive
Cc1ccc(Cl)cc1NC(=O)CN1CCN(S(=O)(=O)N2CCOCC2)CC1	inactive
CC(=O)NC1C(Oc2ccc(C)cc2)OC2COC(c3ccco3)OC2C1O (stereo not drawn)	inactive
O=C1CN(C(=O)c2ccccc2F)C(c2ccc(F)cc2)c2cc(F)ccc2N1 (stereo not drawn)	inactive
CC(=O)N1c2ccc(S(=O)(=O)N(C)CC(=O)N(C)Cc3ccccc3)cc2CC1C (stereo not drawn)	inactive
CC1(C)CC(=O)C(C2=NC(C)(C)Cc3ccccc32)=C(O)C1	inactive
O=C(O)c1ccc(Cn2cnc3c(=S)nc[nH]c32)cc1	inactive
CCOc1cc(/C=N/NC(=O)c2ccncc2)cc(Br)c1O	inactive
C=CCNC(=S)/N=c1/ccccn1Cc1ccccc1	1.84 µM (active)
O=C(Cn1cnc2cc([N+](=O)[O-])ccc2c1=O)NC(=O)NCc1ccccc1	inactive
CCCS(=O)(=O)Nc1c(C(=O)O)[nH]c2ccccc12	inactive
CCc1nc2ccc(C(=O)N(C)Cc3ccco3)cn2c1N(C)C(=O)Cc1ccccc1	inactive
Cc1ccc(-c2csc(NC(=O)C3=COCCO3)n2)cc1C	4.11 µM (active)
NNC(=O)c1nnn(-c2nonc2N)c1CN1CCCC1	inactive
O=C(NCCc1ccc(C(F)(F)F)cc1)c1ccc2c(c1)OCO2	inactive
Cc1cc2nc(NC(=O)c3ccc(S(=O)(=O)N4CCOCC4)cc3)sc2cc1C	inactive
Cc1cc(C)c(NC(=O)CSc2nc3ccncc3[nH]2)c(C)c1	inactive
COC(=O)CSc1ccc2nnc(CCNS(=O)(=O)c3ccc(C)cc3)n2n1	inactive
COCCNC(=O)C1C(=O)Nc2ccccc2C(=O)N1c1ccc2c(c1)OCCO2 (stereo not drawn)	inactive
CCOc1ccc(NC(=O)c2ccc(NC(=O)COC(=O)c3ccc(NC(=O)CC#N)cc3)cc2)cc1	inactive
CC(Sc1nncn1C)C(=O)NCCC1=CCCCC1 (stereo not drawn)	inactive

Structure (SMILES)	Potency
CCOc1ccc(S(=O)(=O)NCCCn2ccnc2)cc1NC(C)=O	inactive
CN(Cc1nc(-c2cnccn2)no1)Cc1n[nH]c2c1CCCCC2	inactive
Oc1ccc(-c2csc(Nc3cccnc3)n2)cc1	29.1 µM (active)
COCCCNC(=O)/C=C/c1ccc(OCc2c(F)cccc2Cl)cc1	inactive
COc1ccc(N2CCN(C(=O)c3ccc4c(Cl)c5c(nc4c3)CCCC5)CC2)cc1	20.6 µM (active)
NC(=O)c1ncn([C@@H]2O[C@H](CN=C3NS(=O)(=O)c4ccccc43)[C@@H](O)[C@H]2O)n1	inactive
COc1cc2c(cc1OC)C(Cc1cc(OC)c(OC)cc1[N+](=O)[O-])=NCC2	11.6 µM (active)
COc1cc(C2C(C(=O)c3sc(C)nc3C)=C(O)C(=O)N2CCN(C)C)cc(OC)c1OC (stereo not drawn)	inactive
O=C1C=CC(=O)N1c1ccc(N2CCCCC2)cc1	1.16 µM (active)
C=C(C)Cn1c(N2CCCC2)nc2c1c(=O)[nH]c(=O)n2C	inactive
O=C(NCc1cccnc1)Nc1cccc(NC(=O)NCc2cccnc2)c1F	inactive
COCCn1cnc2c1c(=O)n(Cc1ccc(Br)cc1)c(=O)n2Cc1ccccc1	inactive
C=CC1C(OC2OC(CO)C(O)C(O)C2O)OC=C(C(=O)OC)C1CC1CC(=O)CC(CC(=O)CCc2ccc(O)cc2)O1 (stereo not drawn)	inactive
O/N=C1\CC2(Cc3nonc31)OCCO2	inactive
CCc1noc(C)c1C(=O)NCCN1Cc2cc(OC)ccc2OC(CC)C1 (stereo not drawn)	inactive
Cc1ccc(NC(=O)c2cc3ccccc3o2)cc1	inactive
COc1ccccc1-c1n[nH]nc1C1=CC(=O)CC(C)(C)C1	inactive
CC(C)[C@H](NC(=O)Nc1ccc(S(N)(=O)=O)cc1)C(=O)O	inactive
CN(CCc1ccccc1)c1ccc([N+](=O)[O-])cn1	inactive
O=c1c(-c2cc(F)cc(F)c2)nc2cnc(Oc3ccccc3)nc2n1C[C@H]1CCCO1	inactive
CC(=O)O[C@]1(C(C)=O)CC[C@H]2[C@@H]3CCC4=CC(=O)CC[C@]4(C)[C@@]3(F)[C@@H](O)C[C@@]21C	inactive
C[C@@H]1NS(=O)(=O)c2cc(Cl)ccc2O[C@@H]1c1ccccc1	inactive
O=C(NCc1ccccc1)C1c2ccccc2OCC(=O)N1C1CC1 (stereo not drawn)	inactive
COc1ccc(/C=N\NC(=O)c2sc(N)nc2C)cc1OC	inactive
O=[N+]([O-])c1ccc(O)c(/C=N/Nc2ccccc2[N+](=O)[O-])c1	18.4 µM (active)
Cc1ccn(C(CC(=O)c2ccc(Br)cc2)C(=O)O)n1 (stereo not drawn)	inactive

Structure (SMILES)	Potency
O=NN(CCCl)C(=O)NCCc1cccc[n+]1[O-]	inactive
COCCC(=O)Nc1ccc2c(c1)CN(C(=O)CCOC)CC2	inactive
O=C(c1ccc[nH]c1=S)N1CCN(S(=O)(=O)c2ccc(Br)cc2Cl)CC1	inactive
CCOC(=O)c1sc(NC(=O)CSc2ncccn2)c(C#N)c1C	inactive
CC(C)CC1(C)NC(=O)N(CC(=O)Nc2ccc3c(c2)OCCO3)C1=O (stereo not drawn)	inactive
CCCS(=O)(=O)N1CCC(C(=O)NCCCN(C)Cc2ccccc2)CC1	inactive
COc1ccc(-n2nc(C(=O)NCCc3ccc(Cl)cc3)c3c4ccccc4n(C)c3c2=O)cc1Cl	13 µM (active)
CO/N=C(\C(=O)N[C@@H]1C(=O)N2C(C(=O)O)=C(COC(C)=O)CS[C@H]12)c1csc(N)n1 (stereo in doubt)	inactive
Cc1cnc(C(=O)Oc2cccc(Cl)c2Cl)cn1	inactive
CC1(C)CC(=O)C(C=NCCC2=CCCCC2)=C(O)C1	inactive
CC(C)C[C@H](NC(=O)N1CC(=O)Nc2ccccc21)C(=O)N[C@H](Cc1ccccc1)C(=O)O	inactive
O=C(O)c1c(Br)c(Br)c(Br)c(Br)c1C1c2ccc(O)cc2Oc2cc(O)ccc21	inactive
CCCCn1c(=S)[nH]c2ncccc2c1=O	inactive
COc1ccccc1C1=Nc2cccc3cccc(c23)N1	5.17 µM (active)
CCN=C1SC(CC(=O)Nc2ccc(C)cc2)C(=O)N1CC (stereo not drawn)	inactive
CCC1OC(C2CC2)CC2=C1C(=O)OC(C)(C)O2 (stereo not drawn)	inactive
CCN1CCN(C(=O)CN(C)S(=O)(=O)c2ccc3ccccc3c2)CC1	inactive
COc1ccc(C2N=C(N)N=C(N)N2c2ccccc2)cc1OC (stereo not drawn)	inactive
COc1ccc(/C=C(\NC(=O)c2ccc(OCC(C)C)cc2)C(=O)OCc2ccco2)cc1	16.4 µM (active)
COc1ccc(C(=O)NCc2ccc(Cl)cc2)cc1S(=O)(=O)N1CCCC1	inactive
Cc1ncn(C23CC4CC(CC(O)(C4)C2)C3)n1	inactive
COc1cc2nc(N3CCCN(C)CC3)nc(NC(C)C)c2cc1OC	12.6 µM (active)
Cc1ccc(-c2nnn(CC(=O)N(CCO)C(C(=O)NC(C)(C)C)c3ccncc3)n2)cc1 (stereo not drawn)	inactive
O=C(Cn1ncc2c3ccccc3n(Cc3ccccc3)c2c1=O)NC1CCCCCC1	3.66 µM (active)
CN(C)S(=O)(=O)c1ccc(N2CCCC2)c(C(=O)Nc2cccc(F)c2)c1	inactive
CCCC1CCC(=NNC(=S)NCCc2ccccc2)CC1 (stereo not drawn)	7.31 µM (active)

Structure (SMILES)	Potency
CCCc1nc2sc3c(c2c(=O)n1NC(=O)CCCl)CCCC3	29.1 µM (active)
CC(=O)C1=C(C)NC(=O)NC1c1cc(Br)ccc1OCC#N (stereo not drawn)	inactive
CCN(CC)CCN(C(=O)c1ccc(S(=O)(=O)N2CCOCC2)cc1)c1nc2cc3c(cc2s1)OCCO3	inactive
CC(=O)Nc1cncc(-c2ccccc2CO)n1	inactive
Cc1ccc(C2CC2C(=O)NN)cc1 (stereo not drawn)	inactive
O=C1Nc2cc(Cl)c(Cl)cc2N(O)N1c1ccccc1Cl	inactive
Cc1oc(C)c(C(=O)NCCCC(=O)O)c1C(=O)NCCCC(=O)O	inactive
C/C=C/C=C/C(=O)OCC(=O)Nc1ccc(Cl)cc1	inactive
Cc1ccsc1CN(C(=O)c1oc2ccc(Br)cc2c1C)C1CCS(=O)(=O)C1 (stereo not drawn)	6.51 µM (active)
C/C(=N/NC(=O)CSc1ccccn1)c1ccc([N+](=O)[O-])cc1	inactive
CCOC(=O)c1c(-c2cccc(N)c2)cn2ccccc12	inactive
CCO[C@@H]1OC(C(=O)N2CCOCC2)=C[C@H](C)[C@H]1CCCO	inactive
Cc1cc(/C=N/NC(N)=O)c(C)n1C1CCCCC1	inactive
Cn1cc(Cl)c(C(=O)NNC(=S)Nc2cccc(Cl)c2)n1	inactive
OCCn1c(-c2ccccc2)csc1=Nc1ccccc1	16.4 µM (active)
CCOC(=O)c1cnc2[nH]c3ccccc3n2c1=O	inactive
Oc1ccc2ccccc2c1N=Nc1nccs1	0.651 µM (active)
Fc1ccc(/C=N/Nc2nc(-c3cccnc3)nc3ccccc23)cc1	16.4 µM (active)
c1ccc(C[C@H]2CNCCN2CCC23CC4CC(CC(C4)C2)C3)cc1	10.3 µM (active)
CCCC1C(=O)N2C(N(C)C)=Nc3ccc(C)cc3N2C1=O (stereo not drawn)	inactive
COC(=O)N1CCC2(CCCN(c3ccncc3)C2)CC1	inactive
COc1ccc(Cl)cc1C=CC=Nc1ccc(S(N)(=O)=O)cc1	16.4 µM (active)
Cc1ccc2[nH]c3c(=O)n(CC(=O)NCCc4ccc(Cl)cc4)ncc3c2c1	inactive
Cn1c(C(=O)O)ccc1S(=O)(=O)N(Cc1ccccc1)Cc1ccccc1	inactive
CC[C@H]1OC(=O)[C@H](C)[C@@H](O[C@H]2C[C@@](C)(OC)[C@@H](O)[C@H](C)O2)[C@H](C)[C@@H](O[C@@H]2O[C@H](C)C[C@H](N(C)C)[C@H]2O)[C@](C)(O)C[C@@H](C)[C@@H]2N[C@@H](COCCOC)O[C@H]([C@H]2C)[C@]1(C)O	inactive
